{"source": "PubChem BioAssay (NCATS)", "note": "Where “and” joins values, the source holds several entries; their conditions need not be identical. Equal entries are not always repeated. Calls of active or inactive are those of the source. The call rests on the fitted dose curve; in most records, active means well fitted activation curve with a large enough effect; inconclusive means small, poorly fitted or top-dose-only effect; inactive means flat fitted curve, though single readings scatter."}
{"target": "Peroxisome proliferator-activated receptor alpha (Homo sapiens) (UniProt Q07869)", "sequence (Q07869 whole entry, looked up)": "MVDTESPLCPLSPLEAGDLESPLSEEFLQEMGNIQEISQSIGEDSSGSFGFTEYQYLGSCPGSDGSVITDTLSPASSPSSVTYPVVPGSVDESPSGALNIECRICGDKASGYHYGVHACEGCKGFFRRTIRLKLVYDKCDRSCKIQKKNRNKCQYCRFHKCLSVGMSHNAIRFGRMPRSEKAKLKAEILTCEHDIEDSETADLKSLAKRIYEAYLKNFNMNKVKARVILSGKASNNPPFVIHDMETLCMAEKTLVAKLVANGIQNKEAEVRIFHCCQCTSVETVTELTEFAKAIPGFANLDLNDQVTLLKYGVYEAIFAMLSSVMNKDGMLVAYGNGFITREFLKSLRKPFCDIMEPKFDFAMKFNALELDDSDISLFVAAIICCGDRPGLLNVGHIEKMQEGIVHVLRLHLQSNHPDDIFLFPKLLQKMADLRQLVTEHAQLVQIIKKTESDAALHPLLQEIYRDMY", "assay": "qHTS assay for small molecule agonists of the peroxisome proliferator-activated receptor alpha (PPARalpha) signaling pathway (AID 651778); further: % of control where 0% means no effect", "settings": "PathHunter PPARalpha complementation, chemiluminescence, 6 h; active compounds read high", "from_the_text": "National Center for Advancing Translational Sciences [NCATS]\nNIH Chemical Genomics Center [NCGC]\nU.S. Environmental Protection Agency [EPA]\nNational Institutes of Environmental Health Sciences [NIEHS]\nNational Toxicology Program [NTP]\nThe Peroxisome proliferator-activated receptors (PPARs) are lipid-activated transcription factors of the nuclear receptor superfamily with three distinct subtypes (alpha, garmma and beta/delta). All these subtypes heterodimerize with retinoid X receptor and have different physiological functions. PPARalpha is highly expressed in tissues with high rates of mitochondrial fatty acid oxidation, such as liver, heart, muscle, kidney and cells of the arterial wall. PPARalpha is a major regulator of lipid metabolism and energy homeostasis.\nA cell based assay was used to identify activators of PPARalpha. The assay detects binding of a ligand to PPARalpha leading to its activation, translocation and complementation thus forming a functional enzyme capable of hydrolyzing the substrate molecule and generating chemiluminescent signal.\n2,000 cells in 6 uL/well were dispensed into white wall/solid bottom 1536-well plates using a Multidrop Combi (Thermo Scientific) dispenser. After incubation 37 C and 5% CO2 overnight, 23 nL compound or DMSO only were transferred by a pin tool. The plates were incubated for 6 hr at 37 C and 5% CO2. 3 ul PathHunter detection reagent (Discoverx) was then added to each well and following 60 min incubation at room temperature, chemiluminescence was quantified on a ViewLux CCD-based plate reader."}
{"smiles": "CCCCC(CC)CO", "note": "(stereo not given)", "max response": "-2.86% (inactive)"}
{"smiles": "O=[N+]([O-])c1c(Cl)cc(Cl)cc1Cl", "max response": "0.895% (inactive)"}
{"smiles": "O=[N+]([O-])c1cccc(C(F)(F)F)c1", "max response": "2.74% (inactive)"}
{"smiles": "NCCCCCCN", "max response": "-4.8% (inactive)"}
{"smiles": "O=Cc1ccccc1Cl", "max response": "-3.69% (inactive)"}
{"smiles": "COc1cccc2sc(N)nc12", "max response": "-2.03% (inactive)"}
{"smiles": "Nc1ccccc1[N+](=O)[O-]", "max response": "-3.89% (inactive)"}
{"smiles": "CC(=O)OC(C)C", "max response": "-3.3% (inactive)"}
{"smiles": "CC(=O)c1ccccn1", "max response": "0.325% (inactive)"}
{"smiles": "NS(=O)(=O)O", "max response": "-1.54% (inactive)"}
{"smiles": "NC(=S)NNC(N)=S", "max response": "0.409% (inactive) and -1.13% (inactive)"}
{"smiles": "Cc1ccc(C#N)cc1", "max response": "0.216% (inactive)"}
{"smiles": "Cc1ccc(C)c([N+](=O)[O-])c1", "max response": "-2.55% (inactive)"}
{"smiles": "CCCCCCC(=O)O", "max response": "14.5% (inactive)"}
{"smiles": "Cc1ccc(C(C)(C)C)cc1", "max response": "3.18% (inactive)"}
{"smiles": "Cc1ccc(C)cc1", "max response": "-4.74% (inactive)"}
{"smiles": "CC(C)(c1cc(Br)c(OCC(Br)CBr)c(Br)c1)c1cc(Br)c(OCC(Br)CBr)c(Br)c1", "note": "(stereo not given)", "max response": "-5.28% (inactive)"}
{"smiles": "C[C@@H]1O[C@@H](O[C@@H]2[C@@H](O)[C@H](OCCc3ccc(O)c(O)c3)O[C@H](CO[C@@H]3O[C@H](CO)[C@@H](O)[C@H](O)[C@H]3O)[C@H]2OC(=O)/C=C/c2ccc(O)c(O)c2)[C@H](O)[C@H](O)[C@H]1O", "max response": "0.275% (inactive)"}
{"smiles": "CN(C)CCCCl", "max response": "-1.33% (inactive)"}
{"smiles": "CCCCCCCCCCCCOCC1CO1", "note": "(stereo not given)", "max response": "-0.128% (inactive)"}
{"smiles": "Nc1cccc([N+](=O)[O-])c1", "max response": "-2.36% (inactive)"}
{"smiles": "c1ccc2n[nH]nc2c1", "max response": "-6.33% (inactive)"}
{"smiles": "CC(C)(C)OCC1CO1", "note": "(stereo not given)", "max response": "-5.74% (inactive)"}
{"smiles": "O=C(O)CNC(=O)c1ccc(CO)o1", "max response": "-5.12% (inactive)"}
{"smiles": "CC(=O)CC(C)C", "max response": "-2.67% (inactive)"}
{"smiles": "C=C(C)C(N)=O", "max response": "-6.13% (inactive)"}
{"smiles": "NC(=O)c1cccc([N+](=O)[O-])c1", "max response": "2.42% (inactive)"}
{"smiles": "O=C(O)CNC(=O)c1ccc([N+](=O)[O-])cc1", "max response": "-1.61% (inactive)"}
{"smiles": "Cc1ccco1", "max response": "-4.89% (inactive)"}
{"smiles": "O=C(O)c1cccc([N+](=O)[O-])c1", "max response": "-2.18% (inactive) and -2.21% (inactive)"}
{"smiles": "CC(=C/C=C/C(C)=C/C=C/C=C(C)/C=C/C=C(C)/C=C/C(=O)O)/C=C/C(=O)O", "max response": "2.34% (inactive)"}
{"smiles": "NC(=O)/N=N/C(N)=O", "max response": "-8.1% (inactive)"}
{"smiles": "CCC(C)(C)C(=O)O", "max response": "-5.15% (inactive)"}
{"smiles": "CC(=O)Nc1ccc(N)cc1", "max response": "0.154% (inactive)"}
{"smiles": "CCCOCC(C)OCC(C)O", "note": "(stereo not given)", "max response": "-1.53% (inactive)"}
{"smiles": "C=C(C)C(=O)OCC(C)O", "note": "(stereo not given)", "max response": "-1.16% (inactive)"}
{"smiles": "CC(=O)c1cccc([N+](=O)[O-])c1", "max response": "0.67% (inactive)"}
{"smiles": "CCCOCC(C)O", "note": "(stereo not given)", "max response": "-5.25% (inactive)"}
{"smiles": "CCc1ccccc1", "max response": "-3.6% (inactive)"}
{"smiles": "Nc1c(Cl)cc(Cl)cc1Cl", "max response": "-2.57% (inactive)"}
